# Results filed as inconclusive are left out. Calls of active or inactive are those of the source. Calls come from the whole dose curve.
# Test: qHTS assay to identify small molecule agonists of the NFkB signaling pathway - cell viability counter screen (AID 1159515); note: nearly all actives have a fitted effect of over 55% in size
# Conditions: NFkB-bla ME-180 viability, CellTiter-Glo luminescence, 5 h; series mostly up to 61 µM; activity, negative = cytotoxic: at the top concentration
# Method in brief: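 Viability in NFkB-bla ME-180 cells was measured by CellTiter-Glo luminescence, 30 min room temperature, in wells already treated 5 hr with compounds and read for reporter FRET.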
# % is set by controls: 0 for no effect and ±100 for the full control effect.
row,SMILES,"activity, negative = cytotoxic"
1,O=C(O)CNC(=O)c1ccccc1,4.91% (inactive)
2,CC(C)CC(C)(N)C#N (stereo not drawn),-3.71% [at 78.8 µM] (inactive)
3,CCOC(=O)c1cnc2c(cnn2CC)c1NN=C(C)C,5.33% (inactive)
4,COc1ccccc1OCC1CNC(=O)O1 (stereo not drawn),2.35% (inactive)
5,CO/N=C(\C(=O)N[C@@H]1C(=O)N2C(C(=O)O)=C(CSc3nc(=O)c(O)nn3C)CS[C@H]12)c1csc(N)n1,18.5% (inactive)
6,O=C1CCCCCCCCCCCCCCO1,-6.84% (inactive)
7,CCCc1nn(C)c2c(=O)[nH]c(-c3cc(S(=O)(=O)N4CCN(C)CC4)ccc3OCC)nc12,-3.86% (inactive)
8,CCCCOC(=O)CCC(C)=O,-5.1% (inactive)
9,O=CN(CCO)CCO,6.35% (inactive)
10,C[N+](C)(CCOc1ccccc1)Cc1cccs1,0.145% (inactive)
11,CC1=NN(c2cccc(S(=O)(=O)O)c2)C(=O)C1,2.51% (inactive)
12,CCOC(=O)C1=NOC(c2ccccc2)(c2ccccc2)C1,-1.1% (inactive)
13,CCC(=O)OCc1ccccc1,-1.65% (inactive)
14,COc1cc(C(=O)OC(COCCC(C)C)CN2CCOCC2)cc(OC)c1OC (stereo not drawn),-1.82% (inactive)
15,CC12CCC(C(=O)C1=O)C2(C)C (stereo not drawn),3.21% [at 78.8 µM] (inactive)
16,NC(N)=NCCN1CCCCCCC1,-1.12% [at 0.628 µM] (inactive)
17,Cc1ncc(COP(=O)(O)O)c(C=O)c1O,-0.199% (inactive)
18,CC(=O)Oc1cccc(C)c1,15% (inactive)
19,CN1[C@@H]2CC[C@H]1CC(OC(=O)C(O)c1ccccc1)C2 (stereo partly drawn),15% (inactive)
20,CC(N)C12CC3CC(CC(C3)C1)C2 (stereo not drawn),-24% (inactive)
21,CCN(CC#N)c1cccc(C)c1,4.44% (inactive)
22,CC1=NN(c2cc(S(=O)(=O)O)ccc2Cl)C(=O)C1N=Nc1ccccc1 (stereo not drawn),6.77% (inactive)
23,CC(=O)c1ccccc1[N+](=O)[O-],1.61% (inactive)
